A selection: hits, their analogues and other compounds. The true share with any hit is near 32%.
CYP2C9 inh = blocks human cytochrome P450 2C9. P11712. CYP2C9 Supersomes, luciferin-H conversion, luminescence. AID 777. inhibition, % at 5 µM. 96,000 tested, 20% active;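 active = blocking of liver enzyme CYP2C9 beyond about 50% at 5 µM, limit read from the data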
Target sequence (P11712 whole entry, looked up): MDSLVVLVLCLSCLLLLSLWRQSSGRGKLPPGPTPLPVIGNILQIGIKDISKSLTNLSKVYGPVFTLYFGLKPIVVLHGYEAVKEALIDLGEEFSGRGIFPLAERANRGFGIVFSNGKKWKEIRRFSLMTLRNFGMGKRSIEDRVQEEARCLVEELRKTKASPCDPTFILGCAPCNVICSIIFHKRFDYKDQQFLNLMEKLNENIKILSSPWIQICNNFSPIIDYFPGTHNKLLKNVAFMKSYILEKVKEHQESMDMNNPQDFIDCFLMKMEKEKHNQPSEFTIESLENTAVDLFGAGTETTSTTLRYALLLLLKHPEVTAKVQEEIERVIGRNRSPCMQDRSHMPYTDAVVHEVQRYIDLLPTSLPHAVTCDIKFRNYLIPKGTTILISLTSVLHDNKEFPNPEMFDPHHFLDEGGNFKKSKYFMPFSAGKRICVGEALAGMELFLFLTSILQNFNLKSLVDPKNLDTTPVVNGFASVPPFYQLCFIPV
PostGolgi ctrl = yeast control strain growth, post-Golgi counter-screen; 98,000 tested, 5% active; efflux-deficient yeast background strain, growth absorbance A615, 16 h; inhibition, % at 10 µM; AID 738
CYP2C19 inh = human CYP2C19 inhibition | 96,000 tested, 21% active | inhibition, % at 5 µM | P33261 | CYP2C19 Supersomes, luciferin-H EGE luminescence, 30 min;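 active = CYP2C19 inhibition above a set limit at 5 µM in the primary screen, cut at about 50% in these data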;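 note: plate controls were negative control wells for no effect and 2.5 mM tranylcypromine positive control for full effect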
CYP2C9 act = activators of human CYP2C9 | P11712 | recombinant CYP2C9, luciferin-H conversion, luminescence; active compounds read high; factor 1 = untreated enzyme, 0 = blocked | activation factor at 5 µM | 96,000 tested, 1.4% active | AID 1024;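 active = activation factor of 2 or more for CYP2C9 at a 5 µM dose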;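 note: 0 = sulfaphenazole-blocked wells and 1 = vehicle-only wells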
PostGolgi yeast = growth inhibition of a yeast mutant, post-Golgi transport screen; post-Golgi transport phenotypic cell assay; inhibition, % at 10 µM; 98,000 tested, 0.9% active; AID 739;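 note: yeast cells grown in 1536-well plates; yeast grown about 18 h at 30C before absorbance read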
CYP2C19 activ = cytochrome P450 2C19 (human) activation; P33261; recombinant CYP2C19, luciferin-H EGE luminescence; active compounds read high; 0 = fully inhibited enzyme, 1 = untreated enzyme; activation factor at 5 µM; 96,000 tested, under 10 active;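 active = activation factor of at least 2 at 5 µM in the primary screen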;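 note: 0 = wells with 2.5 mM tranylcypromine and 1 = vehicle-only wells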
* marks the source's active call; other numbers are inactive results; . = no result given. Cut-off read from the data, not from the text of the source, unless noted: active = inhibition above about 30%; inactive = the rest.

SMILES	CYP2C9 inh	PostGolgi ctrl	CYP2C19 inh	CYP2C9 act	PostGolgi yeast	CYP2C19 activ
COc1ccc(C2c3sc(=O)[nH]c3SC3C(=O)N(c4ccccc4)C(=O)C32)cc1 (stereo not given)	80.9*	2.7	62.1*	0.2	-0.5	0.4
COc1cccc(OCCN2CCN(c3ncnc4c3cnn4-c3ccccc3)CC2)c1	47.8	8.8	49.6	0.5	-6.1	0.5
C=CCOC(=O)N1CCN(c2cccc(C(F)(F)F)c2)CC1	79.5*	16.3	95.9*	0.2	-6.7	0
O/N=C/c1ccc(OCC(O)COc2ccc(/C=N/O)cc2)cc1	17.8	7.0	24.9	0.8	0.0	0.8
CCOC(=O)c1cc(C#N)c(Oc2ccccc2)nc1-c1ccccc1	33.1	17.6	21.8	0.7	8.0	0.8
CCc1nc2ccccc2n1CCC(C)C	22.3	3.5	41.6	0.8	7.4	0.6
CC(C)(C)c1ccc(C(=O)NNc2cc(N3CCCCC3)nc(N3CCCCC3)n2)cc1	60.7*	27.0	14.6	0.4	15.8	0.9
O=C(Nc1ccc2c(c1)OCO2)C1CCN(Cc2cnn(-c3ccccc3)c2-n2cccc2)CC1	69.4*	4.0	21.1	0.3	0.5	0.8
O=C(NCCN1C(=O)CSC1=O)c1ccccc1	-13.9	-9.8	-0.6	1.1	-4.0	1
C=CCn1cc(C(=O)NCc2cccnc2)c(=O)c2cc(S(=O)(=O)N(CC)CC)ccc21	89.4*	4.8	43.3	0.1	-2.9	0.6
COC(=O)c1nnn(CC(=O)Nc2cccc(OC)c2)c1C(=O)OC	63.0*	-3.6	37.3	0.4	2.2	0.6
CCSc1nnc(-c2cccnc2)n1-c1ccc(Cl)c(C)c1	11.8	-3.1	13.3	0.9	3.2	0.9
COc1ccc(CCN2CC(O)=C(c3nc4ccccc4c(=O)[nH]3)C2=N)cc1OC	27.7	7.2	68.8*	0.7	16.8	0.3
CCOC(=O)CSc1nnc([C@@H](NC(=O)OC(C)(C)C)C(C)C)o1	2.2	6.5	5.5	1	7.5	0.9
COC(=O)C(O)(CC(=O)Nc1ccc(C)c(F)c1)C(F)(F)F (stereo not given)	21.9	6.2	11.2	0.8	0.8	0.9
Cc1cc(C(=O)CSc2nnnn2-c2ccccc2)c(C)n1CC1CCCO1 (stereo not given)	-12.2	-3.0	7.0	1.1	1.0	0.9
CCOC(=O)c1[nH]cnc1C(=O)Nc1cccc(N)n1	-17.3	.	-13.0	1.2	.	1.1
COc1ccc(-c2noc(CSc3nnc(-c4ccccc4)n3C)n2)cc1	65.8*	14.5	84.4*	0.3	-6.6	0.2
COC(=O)COc1cccc(NC(=O)c2cccs2)c1	27.5	-2.5	32.0	0.7	24.1	0.7
COc1ccc(/C=C2\CCc3ccccc3C2=O)cc1OC	52.7*	23.5	29.7	0.5	-3.0	0.7
CC(=O)Cc1nsc(NC(=O)c2cn(-c3ccccc3)nc2-c2ccc(Br)cc2)n1	0.2	7.3	-31.0	1	4.8	1.3
O=S(=O)(Nc1ccncc1)c1ccccc1	6.7	4.3	-0.1	0.9	18.6	1
CCn1c(=O)c(=O)n(CC)c2cc(S(=O)(=O)Nc3cccc(OC)c3)ccc21	86.7*	13.0	49.3	0.1	6.4	0.5
CC1(C)CC2CC(C)(CN2CC(=O)C(C#N)c2ccccc2)C1 (stereo not given)	1.7	5.5	79.8*	1	-3.5	0.2
CCc1ccc(C(=O)Nc2nnn(CC)n2)cc1	50.0*	6.5	46.1	0.5	-1.7	0.5
Clc1cccc(-c2nn3c(COc4ccccc4)nnc3s2)c1	3.0	.	7.8	1	.	0.9
OCn1ncn(-c2ccccc2)c1=S	7.6	-9.7	11.2	0.9	-4.2	0.9
CCOC(=O)N1CCN(C(=O)c2ccc(CS(=O)(=O)c3ccc(OC)cc3)o2)CC1	70.8*	-0.8	-10.3	0.3	-2.4	1.1
Cn1cc(C(=O)c2ccc(Cl)cc2Cl)cc1C(=O)N/N=C(\N)COc1cccc(C(F)(F)F)c1	61.9*	19.8	64.0*	0.4	-4.9	0.4
O=C(COC(=O)c1cc([N+](=O)[O-])ccc1NCc1ccccc1)NC1CCCc2ccccc21 (stereo not given)	69.3*	8.1	19.9	0.3	4.2	0.8

Bioassay records: PubChem, several laboratories
